The results in this text go back to PubChem BioAssay (NCATS).

Unmarked numbers belong to inactive results. Records with an inconclusive call do not appear. Active and inactive are the calls of the source. Unless noted, calls follow the shape of the dose curve; as a rule, active = well fitted curve in the direction sought with a large enough effect; inconclusive = small, poorly fitted or top-dose-only effect, or another doubt; inactive = no such curve, though single readings can be large; an effect the other way counts as inactive or inconclusive. Numbered stars: 1 amine (or outer) side, 2 acyl side, 3 side chain; on linkers, the order of the positions; unused ones are H or OH. Bridge positions count the residues as written; N and C are the ends. Square brackets hold non-standard residues; d marks the D form. Peptide text beside a SMILES is read from it. I, II: the chains in the order shown. Actinocin(9to1) = Cc1c2oc3c(C)ccc(C(=O)[*:1])c3nc-2c(C(=O)[*:2])c(N)c1=O; NMeV = CN[C@H](C(=O)O)C(C)C; Sar = CNCC(=O)O

Assay [1] can be described thus: Cell Viability - Mesenchymal (AID 546).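 Also: cells exposed to compound for 40 hours before reading; 0% = DMSO only and -100% = 100 µM tamoxifen.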 The conditions noted are these: mesenchymal cells viability, qHTS; activity change, negative = cytotoxicity: at 91.7 µM (top of the series). The method in brief:
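AC50 values reflect the drop in intracellular ATP in a human kidney mesenchymal line derived from normal glomeruli. Treatment lasts 40 hr at 37 °C in complete medium, and the signal comes from CellTiter-Glo luminescence.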

A short description of assay [2]: Cellular Toxicity (caspase-3) HepG2 (AID 654).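 Also: cells exposed to compound for 16 hours before reading; 0% = DMSO alone and 100% = caspase signal from 100 µM tamoxifen.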 The method in brief: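 HepG2 cells (1500/well) in complete medium were treated with compounds for 16 hr at 37 °C. Caspase-3/7 activity was then read as luminescence from peptide-aminoluciferin cleavage. AC50 came from Hill fits, normalized to DMSO and 100 uM tamoxifen.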
Assay [3] can be described thus: Cellular Toxicity (caspase-3) Jurkat (AID 655).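 Also: cells exposed to compound for 16 h at 37 °C before reading.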 Also: potency is read from the fitted curve at half-maximal effect. The method in brief:
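Jurkat cells (5000/well) in complete medium exposed 16 h at 37 C; caspase-3/7 activity read by Caspase-Glo luminescence after 20 min at room temperature. Normalized to DMSO and 100 uM tamoxifen; AC50 from Hill fits.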

Assay [4] in a line: Cellular Toxicity (caspase-3) HUV-EC-C (AID 656).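 Also: 0% = DMSO basal and 100% = 100 µM tamoxifen.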 The method in brief: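 HUV-EC-C cells (1000/well) in complete medium, compound-treated 16 h at 37 °C; caspase-3/7 activity read by Caspase-Glo 3/7 luminescence. Normalized to DMSO (basal) and 100 uM tamoxifen (100%); AC50 from Hill-equation concentration-response fits.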
Assay [5] in a line: Cellular Toxicity (caspase-3) BJ (AID 658).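 Also: 0% = DMSO basal and 100% = 10 µM staurosporine.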 The method in brief:
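Readout: Caspase-Glo 3/7 luminescence increase in BJ cells after 16 hr treatment at 37 °C. Staurosporine and tamoxifen served as positive controls; AC50 values came from Hill modelling of data normalized to DMSO and 10 uM staurosporine.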

A short description of assay [6]: Cellular Toxicity (caspase-3) MRC-5 (AID 659). Also: potency is read from the fitted curve at half-maximal effect.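 As to caspase-3 activation: 0% = DMSO basal and 100% = 10 µM staurosporine.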 The settings on record: Potency: caspase-3 activation. The method in brief: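 Concentration-dependent caspase 3/7 activation is measured in human normal lung fibroblasts (MRC-5) following 16-hour treatment. AC50 values come from standard Hill-equation modeling of luminescence normalized to DMSO and 10 uM staurosporine.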

Assay [7] is described as follows: Cellular Toxicity (caspase-3) Mesangial (AID 660).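 Also: cells exposed to compound for 16 h before the caspase read.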 The method in brief: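 Human renal glomerular mesangial cells (1000/well) were treated with compounds for 16 h at 37 °C in complete medium, then caspase 3/7 activity was read by Caspase-Glo luminescence. Data were normalized to DMSO and 100 uM tamoxifen; AC50 from Hill fits.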
A short description of assay [8]: Cellular Toxicity (caspase-3) SK-N-SH (AID 661). Also: potency is read from the fitted curve at half-maximal effect.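 As to caspase-3 activation: 0% = DMSO basal and 100% = 10 µM staurosporine.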 The essentials: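 SK-N-SH human neuroblastoma cells (1500/well) were treated with compounds for 16 hr at 37 °C in complete medium; caspase 3/7 activity was read by Caspase-Glo luminescence. AC50 came from Hill fits of data normalized to DMSO and 10 uM staurosporine.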
The target in assay [9] is 3',5'-cyclic-AMP phosphodiesterase 4B (Homo sapiens) (UniProt Q07343). The experiment in a line: qHTS Assay for Inhibitors of PDE-IV (AID 607; active = well fitted activation curve with a large enough effect in the main read-out, with a control signal flat, not every such curve was filed as active; also: % of control where 0% means no effect). The essentials:
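ACTOne HEK293 cells carry a modified cAMP-gated CNG channel and express endogenous PDE4; plated 1000 cells/well, compounds up to 22.9 uM final. Membrane-potential dye fluorescence (ex 535/em 590) was read; parental cells received 10 uM forskolin + 100 uM RO 20-1724.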
(In general: Quantitative high-throughput screening tests each substance at several concentrations.)

Assay [10] can be described thus: Cellular Toxicity (caspase-3) SHSY5Y (AID 657). The method in brief: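 SH-SY5Y human neuroblastoma cells, 1500/well, exposed to compound for 16 hours at 37 °C in complete medium. Caspase-3/7 activity read by Caspase-Glo luminescence after 1 hr at room temperature, normalized to DMSO and 10 uM staurosporine; AC50 from Hill fit.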

Chain of 3',5'-cyclic-AMP phosphodiesterase 4B (Homo sapiens) (Q07343 whole entry, looked up): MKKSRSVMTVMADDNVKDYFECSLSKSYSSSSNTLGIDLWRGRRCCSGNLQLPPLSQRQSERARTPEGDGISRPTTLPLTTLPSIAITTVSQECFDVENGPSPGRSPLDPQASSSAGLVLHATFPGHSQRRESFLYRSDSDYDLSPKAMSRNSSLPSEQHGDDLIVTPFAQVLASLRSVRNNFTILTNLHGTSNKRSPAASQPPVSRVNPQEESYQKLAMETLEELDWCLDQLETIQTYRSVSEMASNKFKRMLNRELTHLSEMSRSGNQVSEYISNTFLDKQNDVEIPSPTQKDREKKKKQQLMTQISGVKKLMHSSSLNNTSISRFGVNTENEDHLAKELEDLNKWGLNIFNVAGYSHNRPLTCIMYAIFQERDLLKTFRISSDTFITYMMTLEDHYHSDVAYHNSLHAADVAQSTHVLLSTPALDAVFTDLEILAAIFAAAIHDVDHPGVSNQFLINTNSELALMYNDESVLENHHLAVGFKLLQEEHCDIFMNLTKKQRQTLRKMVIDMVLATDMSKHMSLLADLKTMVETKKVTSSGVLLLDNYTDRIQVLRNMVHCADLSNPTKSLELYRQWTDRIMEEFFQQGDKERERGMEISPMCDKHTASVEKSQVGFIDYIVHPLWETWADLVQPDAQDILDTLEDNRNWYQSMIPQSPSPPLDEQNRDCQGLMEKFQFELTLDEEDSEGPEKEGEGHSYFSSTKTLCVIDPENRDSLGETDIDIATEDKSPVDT

Take `Cc1c2oc3c(C)ccc(C(=O)N[C@@H]4C(=O)N[C@H](C(C)C)C(=O)N5CCC[C@H]5C(=O)N(C)CC(=O)N(C)[C@@H](C(C)C)C(=O)O[C@@H]4C)c3nc-2c(C(=O)N[C@@H]2C(=O)N[C@H](C(C)C)C(=O)N3CCC[C@H]3C(=O)N(C)CC(=O)N(C)[C@@H](C(C)C)C(=O)O[C@@H]2C)c(N)c1=O` (I: T[dV]P[Sar][NMeV] / II: T[dV]P[Sar][NMeV]; ester I:1-I:C, II:1-II:C; linker I:N-II:N via Actinocin(9to1)): the activity change, negative = cytotoxicity in assay [1] was -18.7%. Also, the Potency result in [2] and in assay [6] was “inactive” in each case. In addition, the Potency is 3.98 nM (active) in [3] and 15.8 nM (active) in assay [8]. The compound was called inactive in assay [4], in assay [5] and in assay [7].
In the case of `NCCc1ccn[nH]1`, the result in [9] was inactive.
As to `CC(O)C(=O)O` (stereo not drawn), in [1], the activity change, negative = cytotoxicity is -3.83%. Further, the Potency result in assay [2], in [3], in assay [10], in assay [6] and in [8] was “inactive” in each case. In addition, the result in [4], in [5] and in assay [7] was inactive.
Regarding `Oc1c(Cl)cc(Cl)cc1Sc1cc(Cl)cc(Cl)c1O`, the activity change, negative = cytotoxicity in assay [1] was -28.4%. The Potency result in assay [2], in assay [10], in assay [6] and in assay [8] was “inactive” throughout. Also, the compound was classed as inactive in [4], in assay [5] and in assay [7].
Turning to `CCCCCCc1ccc(O)cc1O`, in [1], the activity change, negative = cytotoxicity is -9.3%. In addition, the Potency entry in assay [2], in assay [3], in assay [10], in [6] and in assay [8] was “inactive” throughout. In addition, the outcome in assay [4], in assay [5] and in assay [7] was inactive.
As to `CC/C(=C(/CC)c1ccc(O)cc1)c1ccc(O)cc1`, the activity change, negative = cytotoxicity in assay [1] was -3%. Moreover, the Potency result in assay [2], in assay [3], in assay [10], in assay [6] and in assay [8] was “inactive” throughout. For the same compound, the result in [4], in [5] and in [7] was inactive.
Consider `COC1=CC(=O)C[C@@H](C)[C@]12Oc1c(Cl)c(OC)cc(OC)c1C2=O`, for which the activity change, negative = cytotoxicity in [1] was -20.5%. Further, the Potency result in [2], in [3], in assay [10], in assay [6] and in assay [8] was “inactive” each time. Also, the result in assay [4], in assay [5] and in [7] was inactive.
Take `C=CCc1ccc(O)c(OC)c1`: in [1], the activity change, negative = cytotoxicity is 5.14%. Further, the Potency entry in assay [2], in assay [3], in assay [10], in assay [6] and in assay [8] was “inactive” each time. For the same compound, the call in assay [4], in [5] and in assay [7] was inactive.
On to `CCOC(=O)n1ccn(C)c1=S`, for which, in [9], the result was inactive.
For the compound `COc1cccc2c1C(=O)c1c(O)c3c(c(O)c1C2=O)C[C@@](O)(C(C)=O)C[C@@H]3O[C@H]1C[C@H](N)[C@H](O)[C@H](C)O1`, the Potency in assay [3] was 5.01 nM (active); in [6] it was 31600 nM (active); in [8] it was 126 nM (active). In assay [4], the compound was called inactive.
Take `C=C(CC)C(=O)c1ccc(OCC(=O)O)c(Cl)c1Cl`: the activity change, negative = cytotoxicity in assay [1] is -21.9%. In addition, the Potency entry in assay [2], in assay [3], in assay [10], in [6] and in assay [8] was “inactive” throughout. The result in [4], in assay [5] and in assay [7] was inactive.
Turning to `Oc1ccc(O)cc1`, the activity change, negative = cytotoxicity in assay [1] is -96.1% (active). The Potency entry in assay [2], in [3], in [10], in [6] and in assay [8] was “inactive” in each case. For the same compound, the compound was called inactive in [4], in assay [5] and in [7].
Take `O=c1ccc2ccccc2o1`: the activity change, negative = cytotoxicity in assay [1] was 4.05%. Further, the Potency result in assay [2], in assay [3], in assay [10], in [6] and in [8] was “inactive” in each case. The outcome in assay [4], in assay [5] and in assay [7] was inactive.
On to `CN(C)/N=N/c1nc[nH]c1C(N)=O`, for which the activity change, negative = cytotoxicity in assay [1] was -2.47%. The Potency entry in [2], in assay [3], in [10], in assay [6] and in [8] was “inactive” throughout. Also, the compound was called inactive in assay [4], in [5] and in [7].
